# Source: PMC7862700, “An all-to-all approach to the identification of sequence-specific readers for epigenetic DNA modifications on cytosine”
# Columns and labels:
# Experiment in all cases: DAPPL (digital affinity profiling via proximity ligation, sequencing); 10 mM Tris-HCl pH 7.5, 50 mM NaCl, 1 mM DTT, 4% glycerol, room temperature, 30 min; GST-TFs on glutathione beads, 16-mer random dsDNA library, 0.1% formaldehyde crosslink after washing; high values mean tight binding
# FEV = target: T1, FEV (Homo sapiens, UniProt Q99581 1-238); settings: protein: recombinant; tags: N-terminal GST; dsDNA, one strand shown
# T1 sequence: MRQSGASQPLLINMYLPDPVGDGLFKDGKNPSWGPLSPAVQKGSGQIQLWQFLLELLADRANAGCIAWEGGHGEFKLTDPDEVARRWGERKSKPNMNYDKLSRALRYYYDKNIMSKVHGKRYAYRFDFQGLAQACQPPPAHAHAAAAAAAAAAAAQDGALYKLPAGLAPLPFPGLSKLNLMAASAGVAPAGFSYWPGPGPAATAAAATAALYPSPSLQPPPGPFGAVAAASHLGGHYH
# In short: (§1)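 Human transcription factors fused to GST were expressed in yeast, captured on glutathione beads, given DNA barcodes and pooled with a GST-only negative control. Pools were incubated with 200 nmole of a 16-mer random double-stranded DNA library in Tris/NaCl/DTT/glycerol buffer at room temperature for 30 min. They were then washed, crosslinked with 0.1% formaldehyde, proximity-ligated (BsaI/T4 ligase, 1 h, 37 °C), PCR-amplified and sequenced on an Illumina NextSeq500. Binding signal is each 6-mer's read frequency for a factor divided by its frequency for the GST control.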
# ETV5 = ETV5 (Homo sapiens, UniProt P41161 1-510); settings: protein: recombinant; tags: N-terminal GST; dsDNA, one strand shown
# In short: as §1
# HSF1 = HSF1 (Homo sapiens, UniProt Q00613 1-529); settings: protein: recombinant; tags: N-terminal GST; chain copies: 3; dsDNA, one strand shown
# In short: as §1
# SPIC = target: T2, SPIC (Homo sapiens, UniProt Q8N5J4 1-248); settings: protein: recombinant; tags: N-terminal GST; dsDNA, one strand shown
# T2 sequence: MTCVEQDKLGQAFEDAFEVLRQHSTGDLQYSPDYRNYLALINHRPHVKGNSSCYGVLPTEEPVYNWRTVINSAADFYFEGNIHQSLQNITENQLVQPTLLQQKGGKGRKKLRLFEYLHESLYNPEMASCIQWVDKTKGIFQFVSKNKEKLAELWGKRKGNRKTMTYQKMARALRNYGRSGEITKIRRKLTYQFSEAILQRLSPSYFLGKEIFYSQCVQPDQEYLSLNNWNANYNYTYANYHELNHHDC
# In short: as §1
# ELF4 = ELF4 (Homo sapiens, UniProt Q99607 1-663); settings: protein: recombinant; tags: N-terminal GST; dsDNA, one strand shown
# In short: as §1
# ELK4 = target: T3, ELK4 (Homo sapiens, UniProt P28324-2 1-405); settings: protein: recombinant; tags: N-terminal GST; dsDNA, one strand shown
# T3 sequence: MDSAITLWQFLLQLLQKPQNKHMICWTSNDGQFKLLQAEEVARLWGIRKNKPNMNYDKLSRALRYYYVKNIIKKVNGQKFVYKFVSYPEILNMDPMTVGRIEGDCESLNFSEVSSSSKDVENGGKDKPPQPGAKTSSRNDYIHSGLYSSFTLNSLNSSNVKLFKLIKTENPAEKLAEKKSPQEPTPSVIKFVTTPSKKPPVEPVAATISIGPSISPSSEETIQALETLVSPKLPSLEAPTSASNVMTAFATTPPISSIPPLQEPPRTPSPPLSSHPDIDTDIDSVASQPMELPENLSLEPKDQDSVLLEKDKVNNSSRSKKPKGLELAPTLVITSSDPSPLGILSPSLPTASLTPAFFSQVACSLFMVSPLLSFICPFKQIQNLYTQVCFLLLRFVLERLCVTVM
# In short: as §1
# ETV2 = target: T4, ETV2 (Homo sapiens, UniProt O00321 1-342); settings: protein: recombinant; tags: N-terminal GST; dsDNA, one strand shown
# T4 sequence: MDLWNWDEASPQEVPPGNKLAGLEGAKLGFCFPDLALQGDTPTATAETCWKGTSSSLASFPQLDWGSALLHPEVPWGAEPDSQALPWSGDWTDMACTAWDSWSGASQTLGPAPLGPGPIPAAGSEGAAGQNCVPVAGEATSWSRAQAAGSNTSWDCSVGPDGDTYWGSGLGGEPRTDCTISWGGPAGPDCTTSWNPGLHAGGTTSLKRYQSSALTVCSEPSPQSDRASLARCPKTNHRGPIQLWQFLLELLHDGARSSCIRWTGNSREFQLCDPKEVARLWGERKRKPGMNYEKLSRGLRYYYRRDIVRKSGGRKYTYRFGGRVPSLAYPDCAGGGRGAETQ
# In short: as §1
# ELF3 = target: T5, ELF3 (Homo sapiens, UniProt P78545 1-371); settings: protein: recombinant; tags: N-terminal GST; dsDNA, one strand shown
# T5 sequence: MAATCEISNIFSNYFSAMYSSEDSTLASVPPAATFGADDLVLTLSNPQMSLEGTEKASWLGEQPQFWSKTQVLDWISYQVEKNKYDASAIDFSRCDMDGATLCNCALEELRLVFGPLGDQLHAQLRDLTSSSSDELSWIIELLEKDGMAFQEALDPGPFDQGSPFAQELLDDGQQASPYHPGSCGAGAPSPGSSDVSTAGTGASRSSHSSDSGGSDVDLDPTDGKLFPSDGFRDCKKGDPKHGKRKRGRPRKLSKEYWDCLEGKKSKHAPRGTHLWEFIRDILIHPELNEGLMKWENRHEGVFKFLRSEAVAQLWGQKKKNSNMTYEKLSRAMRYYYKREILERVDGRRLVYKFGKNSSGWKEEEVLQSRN
# In short: as §1
# CRX = CRX (Homo sapiens, UniProt O43186 1-299); settings: protein: recombinant; tags: N-terminal GST; dsDNA, one strand shown
# In short: as §1
# ETV1 = ETV1 (Homo sapiens, UniProt P50549 1-477); settings: protein: recombinant; tags: N-terminal GST; dsDNA, one strand shown
# In short: as §1
# ERF = target: T6, ERF (Homo sapiens, UniProt P50548 1-548); settings: protein: recombinant; tags: N-terminal GST; dsDNA, one strand shown
# T6 sequence: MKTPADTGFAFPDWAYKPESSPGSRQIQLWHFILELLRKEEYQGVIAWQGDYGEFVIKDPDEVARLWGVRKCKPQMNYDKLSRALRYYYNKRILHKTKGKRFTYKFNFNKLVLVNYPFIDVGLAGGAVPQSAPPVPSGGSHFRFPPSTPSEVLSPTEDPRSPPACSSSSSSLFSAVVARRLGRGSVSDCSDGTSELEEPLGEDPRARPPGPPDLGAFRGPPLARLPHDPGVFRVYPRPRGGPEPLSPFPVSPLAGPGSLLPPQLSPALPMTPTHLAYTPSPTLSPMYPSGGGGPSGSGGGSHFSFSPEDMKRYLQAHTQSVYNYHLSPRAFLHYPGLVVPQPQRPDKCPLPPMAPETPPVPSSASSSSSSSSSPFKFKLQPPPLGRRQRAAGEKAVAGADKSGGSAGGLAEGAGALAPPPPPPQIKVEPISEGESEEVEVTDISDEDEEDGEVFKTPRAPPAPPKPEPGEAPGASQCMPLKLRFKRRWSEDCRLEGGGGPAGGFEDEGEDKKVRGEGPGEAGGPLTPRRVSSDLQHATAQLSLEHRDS
# In short: as §1
# ETV3L = target: T7, ETV3L (Homo sapiens, UniProt Q6ZN32 1-361); settings: protein: recombinant; tags: N-terminal GST; dsDNA, one strand shown
# T7 sequence: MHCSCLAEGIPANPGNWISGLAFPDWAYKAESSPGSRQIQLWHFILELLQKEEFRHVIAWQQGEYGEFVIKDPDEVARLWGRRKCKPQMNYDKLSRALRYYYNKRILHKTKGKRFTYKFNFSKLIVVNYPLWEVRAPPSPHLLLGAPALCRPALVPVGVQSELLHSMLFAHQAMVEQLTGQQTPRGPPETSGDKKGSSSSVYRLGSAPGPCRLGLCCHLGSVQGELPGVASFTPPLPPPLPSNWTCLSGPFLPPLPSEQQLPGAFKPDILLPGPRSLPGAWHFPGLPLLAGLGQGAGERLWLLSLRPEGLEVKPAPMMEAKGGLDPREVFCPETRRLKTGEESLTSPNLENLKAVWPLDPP
# In short: as §1
# ETS2 = target: T8, ETS2 (Homo sapiens, UniProt P15036 1-469); settings: protein: recombinant; tags: N-terminal GST; dsDNA, one strand shown
# T8 sequence: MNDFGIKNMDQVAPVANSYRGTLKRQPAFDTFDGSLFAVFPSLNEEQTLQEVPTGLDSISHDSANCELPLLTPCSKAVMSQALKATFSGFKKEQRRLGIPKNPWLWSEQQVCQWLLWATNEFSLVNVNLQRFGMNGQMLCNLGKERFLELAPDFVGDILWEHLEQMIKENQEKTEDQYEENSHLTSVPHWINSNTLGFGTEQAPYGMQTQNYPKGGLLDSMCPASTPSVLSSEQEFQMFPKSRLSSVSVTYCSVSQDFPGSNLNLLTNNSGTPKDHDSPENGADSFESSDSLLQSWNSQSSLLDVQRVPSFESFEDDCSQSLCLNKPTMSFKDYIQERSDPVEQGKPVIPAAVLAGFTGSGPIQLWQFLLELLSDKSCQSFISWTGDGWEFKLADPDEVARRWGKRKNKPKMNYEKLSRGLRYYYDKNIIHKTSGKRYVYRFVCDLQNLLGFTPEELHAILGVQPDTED
# In short: as §1
# SPDEF = target: T9, SPDEF (Homo sapiens, UniProt O95238 1-335); settings: protein: recombinant; tags: N-terminal GST; dsDNA, one strand shown
# T9 sequence: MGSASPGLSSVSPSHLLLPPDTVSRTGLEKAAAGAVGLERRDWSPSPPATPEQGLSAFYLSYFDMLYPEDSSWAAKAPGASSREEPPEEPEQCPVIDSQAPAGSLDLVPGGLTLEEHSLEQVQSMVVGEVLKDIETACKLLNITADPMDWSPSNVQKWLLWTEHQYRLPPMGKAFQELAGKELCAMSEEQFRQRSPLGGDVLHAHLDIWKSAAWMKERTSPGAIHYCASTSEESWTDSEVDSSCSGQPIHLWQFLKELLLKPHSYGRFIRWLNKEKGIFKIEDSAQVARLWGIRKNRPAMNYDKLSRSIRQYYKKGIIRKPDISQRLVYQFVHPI
# In short: as §1
# ETV7 = target: T10, ETV7 (Homo sapiens, UniProt Q9Y603 1-341); settings: protein: recombinant; tags: N-terminal GST; dsDNA, one strand shown
# T10 sequence: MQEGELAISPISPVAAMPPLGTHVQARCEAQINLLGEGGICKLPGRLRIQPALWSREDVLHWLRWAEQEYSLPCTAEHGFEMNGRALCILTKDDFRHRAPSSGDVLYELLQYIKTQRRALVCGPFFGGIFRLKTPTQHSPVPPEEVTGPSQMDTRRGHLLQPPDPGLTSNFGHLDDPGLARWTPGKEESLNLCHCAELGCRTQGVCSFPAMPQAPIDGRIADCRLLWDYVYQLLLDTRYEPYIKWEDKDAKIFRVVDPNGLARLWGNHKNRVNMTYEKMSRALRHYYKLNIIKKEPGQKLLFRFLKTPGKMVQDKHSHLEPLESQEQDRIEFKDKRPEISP
# In short: as §1
# ELF5 = target: T11, ELF5 (Homo sapiens, UniProt Q9UKW6-2 1-255); settings: protein: recombinant; tags: N-terminal GST; dsDNA, one strand shown
# T11 sequence: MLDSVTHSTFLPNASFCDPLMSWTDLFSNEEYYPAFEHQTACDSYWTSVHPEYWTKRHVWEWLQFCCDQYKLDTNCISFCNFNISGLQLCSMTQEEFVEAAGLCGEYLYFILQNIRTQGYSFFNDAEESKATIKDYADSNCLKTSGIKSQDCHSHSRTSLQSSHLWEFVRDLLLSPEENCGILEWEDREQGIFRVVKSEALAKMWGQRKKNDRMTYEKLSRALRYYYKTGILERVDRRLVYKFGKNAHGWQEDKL
# In short: as §1
# ETV3 = target: T12, ETV3 (Homo sapiens, UniProt P41162-2 1-143); settings: protein: recombinant; tags: N-terminal GST; dsDNA, one strand shown
# T12 sequence: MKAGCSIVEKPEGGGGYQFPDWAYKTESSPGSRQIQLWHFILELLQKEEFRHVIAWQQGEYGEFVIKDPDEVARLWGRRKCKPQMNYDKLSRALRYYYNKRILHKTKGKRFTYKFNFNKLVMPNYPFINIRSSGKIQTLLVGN
# In short: as §1
# ETV6 = ETV6 (Homo sapiens, UniProt P41212 1-452); settings: protein: recombinant; tags: N-terminal GST; dsDNA, one strand shown
# In short: as §1
# HSF1, sequence (Q00613 whole entry): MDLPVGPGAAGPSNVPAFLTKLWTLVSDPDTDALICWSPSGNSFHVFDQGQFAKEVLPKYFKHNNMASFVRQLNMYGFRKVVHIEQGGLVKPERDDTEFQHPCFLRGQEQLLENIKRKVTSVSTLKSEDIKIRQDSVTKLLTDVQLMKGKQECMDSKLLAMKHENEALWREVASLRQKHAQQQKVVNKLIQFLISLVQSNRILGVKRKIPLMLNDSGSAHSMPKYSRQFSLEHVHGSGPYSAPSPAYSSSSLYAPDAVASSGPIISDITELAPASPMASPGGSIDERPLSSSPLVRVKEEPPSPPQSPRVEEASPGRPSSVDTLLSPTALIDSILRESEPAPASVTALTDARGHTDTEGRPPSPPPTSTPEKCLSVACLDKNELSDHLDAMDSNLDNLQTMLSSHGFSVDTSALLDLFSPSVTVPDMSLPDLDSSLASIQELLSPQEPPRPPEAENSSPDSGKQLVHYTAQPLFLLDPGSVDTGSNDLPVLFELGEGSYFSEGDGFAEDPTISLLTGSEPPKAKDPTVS
# ETV1, sequence (P50549 whole entry): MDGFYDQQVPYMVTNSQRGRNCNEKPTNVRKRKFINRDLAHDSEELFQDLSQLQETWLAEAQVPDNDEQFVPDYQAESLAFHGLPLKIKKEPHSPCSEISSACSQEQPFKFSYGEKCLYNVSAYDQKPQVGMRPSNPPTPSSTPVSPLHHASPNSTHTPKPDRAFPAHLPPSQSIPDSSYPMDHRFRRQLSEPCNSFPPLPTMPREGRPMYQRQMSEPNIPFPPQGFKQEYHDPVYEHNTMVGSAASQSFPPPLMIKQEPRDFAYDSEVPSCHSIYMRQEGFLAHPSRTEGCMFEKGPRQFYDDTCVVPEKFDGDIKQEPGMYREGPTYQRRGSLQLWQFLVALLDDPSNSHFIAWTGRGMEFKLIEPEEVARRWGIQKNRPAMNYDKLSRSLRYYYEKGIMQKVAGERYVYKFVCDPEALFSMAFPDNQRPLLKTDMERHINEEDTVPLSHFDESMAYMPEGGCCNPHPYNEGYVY
# CRX, sequence (O43186 whole entry): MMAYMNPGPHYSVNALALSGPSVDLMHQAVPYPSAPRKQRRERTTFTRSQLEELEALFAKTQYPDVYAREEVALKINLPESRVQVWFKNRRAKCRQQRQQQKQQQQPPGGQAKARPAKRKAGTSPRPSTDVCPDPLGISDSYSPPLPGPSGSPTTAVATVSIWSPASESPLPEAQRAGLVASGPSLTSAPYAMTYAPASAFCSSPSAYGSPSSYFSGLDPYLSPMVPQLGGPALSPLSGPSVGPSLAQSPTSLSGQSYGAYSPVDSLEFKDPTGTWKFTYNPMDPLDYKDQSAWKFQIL
# ETV6, sequence (P41212 whole entry): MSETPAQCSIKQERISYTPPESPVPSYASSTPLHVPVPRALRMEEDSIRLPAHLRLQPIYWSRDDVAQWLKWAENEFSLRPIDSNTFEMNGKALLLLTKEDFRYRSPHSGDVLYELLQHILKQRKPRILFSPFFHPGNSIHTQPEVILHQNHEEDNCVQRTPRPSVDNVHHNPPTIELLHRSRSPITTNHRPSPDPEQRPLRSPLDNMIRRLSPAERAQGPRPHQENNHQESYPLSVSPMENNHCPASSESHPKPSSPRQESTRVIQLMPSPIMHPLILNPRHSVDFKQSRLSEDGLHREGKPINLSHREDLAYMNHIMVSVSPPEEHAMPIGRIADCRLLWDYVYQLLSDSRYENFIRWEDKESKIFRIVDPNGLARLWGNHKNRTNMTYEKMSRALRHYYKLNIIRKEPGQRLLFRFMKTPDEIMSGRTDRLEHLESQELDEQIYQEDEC
# ELF4, sequence (Q99607 whole entry): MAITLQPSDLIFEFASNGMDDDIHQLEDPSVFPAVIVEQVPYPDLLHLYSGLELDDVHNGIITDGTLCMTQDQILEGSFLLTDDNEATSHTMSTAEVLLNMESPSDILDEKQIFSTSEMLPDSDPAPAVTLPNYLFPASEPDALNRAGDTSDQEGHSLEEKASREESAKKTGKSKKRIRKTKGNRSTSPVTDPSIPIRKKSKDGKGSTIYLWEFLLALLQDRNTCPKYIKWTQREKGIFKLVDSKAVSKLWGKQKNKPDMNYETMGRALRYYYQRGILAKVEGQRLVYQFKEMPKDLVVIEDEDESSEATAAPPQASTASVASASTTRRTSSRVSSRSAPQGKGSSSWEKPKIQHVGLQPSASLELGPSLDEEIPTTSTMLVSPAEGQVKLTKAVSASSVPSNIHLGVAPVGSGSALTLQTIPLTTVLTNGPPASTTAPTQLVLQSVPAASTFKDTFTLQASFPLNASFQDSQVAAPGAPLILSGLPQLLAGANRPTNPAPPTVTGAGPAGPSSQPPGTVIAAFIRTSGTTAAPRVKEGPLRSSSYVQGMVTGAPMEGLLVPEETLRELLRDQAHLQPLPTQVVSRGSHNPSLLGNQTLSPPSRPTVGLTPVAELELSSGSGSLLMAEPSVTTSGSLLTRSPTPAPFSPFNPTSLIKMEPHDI
# ETV5, sequence (P41161 whole entry): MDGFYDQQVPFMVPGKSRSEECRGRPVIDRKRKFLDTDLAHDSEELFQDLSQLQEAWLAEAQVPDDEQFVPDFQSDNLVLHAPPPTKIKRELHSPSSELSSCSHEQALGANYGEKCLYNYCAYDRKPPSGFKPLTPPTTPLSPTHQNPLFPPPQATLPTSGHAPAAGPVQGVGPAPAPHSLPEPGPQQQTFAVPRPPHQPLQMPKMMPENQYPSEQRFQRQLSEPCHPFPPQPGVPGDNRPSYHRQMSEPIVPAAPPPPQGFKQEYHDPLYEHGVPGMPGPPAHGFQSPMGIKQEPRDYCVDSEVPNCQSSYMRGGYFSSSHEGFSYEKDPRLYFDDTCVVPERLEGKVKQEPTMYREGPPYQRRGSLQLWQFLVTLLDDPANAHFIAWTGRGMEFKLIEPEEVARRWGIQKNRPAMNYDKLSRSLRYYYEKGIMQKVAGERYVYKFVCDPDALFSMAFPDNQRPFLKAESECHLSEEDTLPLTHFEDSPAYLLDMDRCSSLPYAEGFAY
sequence,measurement,setting,value
TGACCG,binding signal,FEV,"1.66 fold enrichment (6-mer frequency, TF over GST control)"
same,binding signal,ETV5,"1.33 fold enrichment (6-mer frequency, TF over GST control)"
same,binding signal,HSF1,"1.17 fold enrichment (6-mer frequency, TF over GST control)"
same,binding signal,SPIC,"1.68 fold enrichment (6-mer frequency, TF over GST control)"
same,binding signal,ELF4,"1.47 fold enrichment (6-mer frequency, TF over GST control)"
same,binding signal,ELK4,"1.4 fold enrichment (6-mer frequency, TF over GST control)"
same,binding signal,ETV2,"1.52 fold enrichment (6-mer frequency, TF over GST control)"
same,binding signal,ELF3,"1.66 fold enrichment (6-mer frequency, TF over GST control)"
same,binding signal,CRX,"1.1 fold enrichment (6-mer frequency, TF over GST control)"
same,binding signal,ETV1,"1.56 fold enrichment (6-mer frequency, TF over GST control)"
same,binding signal,ERF,"1.41 fold enrichment (6-mer frequency, TF over GST control)"
same,binding signal,ETV3L,"1.41 fold enrichment (6-mer frequency, TF over GST control)"
same,binding signal,ETS2,"1.55 fold enrichment (6-mer frequency, TF over GST control)"
same,binding signal,SPDEF,"1.44 fold enrichment (6-mer frequency, TF over GST control)"
same,binding signal,ETV7,"1.49 fold enrichment (6-mer frequency, TF over GST control)"
same,binding signal,ELF5,"1.4 fold enrichment (6-mer frequency, TF over GST control)"
same,binding signal,ETV3,"1.53 fold enrichment (6-mer frequency, TF over GST control)"
same,binding signal,ETV6,"1.36 fold enrichment (6-mer frequency, TF over GST control)"
